Laboratory results published in the supplement of paper PMC8007513.
Structures can show the parent of a compound that is named as a salt. ± gives the standard error. Among all 1,300 compounds or so, about 75 (6%) showed an effect of 50% or more. Only a selection was taken, and strong results are over-represented in it overall.

Tested on: Trichoderma virens ATCC 9645
Assay: growth yield (OD600) relative to untreated control; higher = less growth inhibition
Conditions: compound concentration: 100 uM
Method in brief: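 Library compounds (100 μM final), with or without a co-applied biocide (200 ng ml^−1), were added to 100 μl aliquots of Trichoderma virens ATCC 9645 spores at 15,000 spores ml^−1 in potato dextrose broth. Cultures were grown at 30 °C in 96-well plates, and OD600 was measured at 40 h and 72 h. Each growth value is a mean of duplicate screens, expressed relative to the control with neither agent.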

| SMILES | growth yield (40 h) | growth yield (72 h) |
| --- | --- | --- |
| OC(Cn1cncn1)(Cn1cncn1)c1ccc(F)cc1F [Fluconazole] | 55.1 ± 1.8% | 61.14 ± 0.52% |
| C[C@@H]1C[C@H]2[C@@H]3C[C@H](F)C4=CC(=O)C=C[C@]4(C)[C@@]3(F)[C@@H](O)C[C@]2(C)[C@@]1(O)C(=O)COC(=O)C(C)(C)C [Flumethasone pivalate] | 106 ± 7.2% | 104 ± 5.3% |
| CC(=O)OC[C@H]1O[C@@H]([S-])[C@H](OC(C)=O)[C@@H](OC(C)=O)[C@@H]1OC(C)=O.CCP(CC)CC.[Au+] [Auranofin] | 25.6 ± 2.1% | 33 ± 2% |
| CC(C)(C)NC(=O)[C@@H]1C[C@@H]2CCCC[C@@H]2CN1C[C@@H](O)[C@H](Cc1ccccc1)NC(=O)[C@H](CC(N)=O)NC(=O)c1ccc2ccccc2n1 [Saquinavir mesylate] | 110 ± 3.3% | 107 ± 3.1% |
| Cc1c(F)c(N2CCNC(C)C2)cc2c1c(=O)c(C(=O)O)cn2C1CC1 (stereo not drawn) [Grepafloxacin] | 99.9 ± 1.4% | 97.53 ± 0.63% |
| Nc1cc(N2CCCCC2)nc(N)[n+]1[O-] [Minoxidil] | 104 ± 3.2% | 102 ± 1.3% |
| O=C(O)Cc1cc(I)c(Oc2ccc(O)c(I)c2)c(I)c1 [Tiratricol, 3,3',5-triiodothyroacetic acid] | 28.9 ± 16% | 46.6 ± 17% |
| CO/N=C(\C(=O)N[C@@H]1C(=O)N2C(C(=O)O)=C(COC(N)=O)CS[C@H]12)c1ccco1 [Cefuroxime sodium salt] | 96.9 ± 2.9% | 89.9 ± 1.1% |
| C[C@@H](O)[C@H]1C(=O)N2C(C(=O)O)=C(SCCNC=N)C[C@H]12 [Imipenem] | 103 ± 2.2% | 104 ± 2.2% |
| Nc1ncn(C2OC(CO)C(O)C2O)c(=O)n1 (stereo not drawn) [Azacytidine-5] | 89.4 ± 5.9% | 88.4 ± 4.3% |
| CCC1(c2ccccc2)NC(=O)N(C)C1=O (stereo not drawn) [Mephenytoin] | 110 ± 4.9% | 102 ± 4.5% |
| CCOC(=O)O[C@]1(C(=O)OCCl)CC[C@H]2[C@@H]3CCC4=CC(=O)C=C[C@]4(C)[C@H]3[C@@H](O)C[C@@]21C [Loteprednol etabonate] | 97.7 ± 3.6% | 97.4 ± 3.5% |
| CC(C)N1CCN(c2ccc(OCC3COC(Cn4cncn4)(c4ccc(Cl)cc4Cl)O3)cc2)CC1 (stereo unspecified) [Terconazole] | 82.44 ± 0.16% | 88.4 ± 1.1% |
